Source: PubChem BioAssay (NCI)
This is part of a sample that, as a whole, favours compounds with a hit. Of some 79,000 tested, about 15% had one in any assay. Calls of active or inactive are those of the source. Rule as the data show it: active = growth inhibition above about 70%; inactive = the rest.

How the values were obtained:
[1] = NCI Yeast Anticancer Drug Screen. Data for the rad52 strain (AID 147);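 also: 0% = growth of vehicle-treated control cultures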; settings: S. cerevisiae rad52 mutant growth inhibition, active compounds read high
In short: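 Screen used a yeast mutant impaired in DNA repair. After compound exposure, growth was measured. Values reflect inhibition compared with vehicle-treated cells.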

[2] = NCI Yeast Anticancer Drug Screen. Data for the wt1 strain (AID 149);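 also: 0% = growth of vehicle-treated wt1 cultures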; settings: S. cerevisiae wt1 strain (SPY 50644) growth inhibition, active compounds read high
In short: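 Readout: yeast growth inhibition, normalised to vehicle controls, in the wt1 strain exposed to test compounds.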

[3] = NCI Yeast Anticancer Drug Screen. Data for the rad50EPP+ strain (AID 151);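 also: 0% = growth of vehicle-treated control cultures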; settings: S. cerevisiae rad50 mutant strain, active compounds read high
In short: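 Exposing the rad50EPP+ strain to each compound, growth was compared with vehicle-only cultures to give inhibition.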

[4] = NCI Yeast Anticancer Drug Screen. Data for the mgt1 strain (AID 153); settings: S. cerevisiae mgt1 mutant growth inhibition, active compounds read high
In short: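 Genetically defined yeast (mgt1) treated with compound; inhibition of growth expressed against vehicle-treated controls.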

[5] = NCI Yeast Anticancer Drug Screen. Data for the rad50 strain (AID 155);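 also: 0% = growth of vehicle-only cultures of the same strain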; settings: S. cerevisiae rad50 strain growth inhibition, active compounds read high
In short: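 Compounds were tested on a yeast strain with an engineered DNA damage repair alteration; the reported value is growth inhibition normalised to vehicle treatment.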

[6] = NCI Yeast Anticancer Drug Screen. Data for the mec2-1 strain (AID 157); settings: S. cerevisiae mec2-1 strain, active compounds read high
In short: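 Readout is yeast growth inhibition, normalised to vehicle-treated controls, in the mec2-1 strain exposed to compound.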

[7] = NCI Yeast Anticancer Drug Screen. Data for the rad14 strain (AID 159);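 also: 0% = growth of vehicle-treated control cultures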; settings: S. cerevisiae rad14 strain growth inhibition, active compounds read high
In short: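 Compound-treated yeast with a defined DNA-repair lesion; growth inhibition normalised to vehicle-treated cultures.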

[8] = NCI Yeast Anticancer Drug Screen. Data for the sgs1 mgt1 strain (AID 161);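 also: 0% = growth of cultures given vehicle only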; settings: S. cerevisiae sgs1 mgt1 strain, active compounds read high
In short: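 Percent growth inhibition was derived by comparing compound-exposed mutant yeast with vehicle-exposed cultures. The strain carries alterations in DNA damage repair.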

[9] = NCI Yeast Anticancer Drug Screen. Data for the CLN2oe strain (AID 163);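 also: 0% = growth of vehicle-only control cultures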; settings: S. cerevisiae CLN2oe strain, active compounds read high
In short: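 Values reflect how much compound exposure reduced yeast growth, referenced to vehicle-exposed cells. Assay organism is a strain with a defined genetic change affecting cell-cycle control.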

[10] = NCI Yeast Anticancer Drug Screen. Data for the cln2 rad14 strain (AID 165);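 also: 0% = growth equal to vehicle treated cultures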; settings: S. cerevisiae cln2 rad14 strain, active compounds read high
In short: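 Relative to vehicle controls, growth inhibition of compound-treated cln2 rad14 yeast was recorded.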

[11] = NCI Yeast Anticancer Drug Screen. Data for the bub3 strain (AID 167); settings: S. cerevisiae bub3 mutant strain, active compounds read high
In short: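 Growth of a checkpoint-deficient yeast mutant is measured after compound exposure. Values represent inhibition relative to vehicle.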

[12] = NCI Yeast Anticancer Drug Screen. Data for the wt2 strain (AID 169);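 also: 0% = growth of vehicle-treated yeast cultures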; settings: S. cerevisiae wt2 strain growth inhibition, active compounds read high
In short: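 Values express reduction in yeast growth under compound treatment, referenced to vehicle-treated cells.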

[13] = NCI Yeast Anticancer Drug Screen. Data for the mlh1 strain (AID 171);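 also: 0% = growth of vehicle-treated control cultures of the same strain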; settings: S. cerevisiae mlh1 strain growth inhibition, active compounds read high
In short: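 Steps: expose the defined-mutant yeast strain to compound; expose a parallel culture to vehicle; measure growth; express compound effect as inhibition relative to the vehicle culture.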

[14] = NCI Yeast Anticancer Drug Screen. Data for the sgs1 strain (AID 173);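 also: 0% = growth of vehicle-only control cultures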; settings: S. cerevisiae sgs1 mutant, active compounds read high
In short: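 Treat defined-mutant yeast with compound; measure growth; calculate inhibition relative to vehicle-treated cells.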

[15] = NCI Yeast Anticancer Drug Screen. Data for the mlh1 rad18 strain (AID 175); settings: S. cerevisiae mlh1 rad18 strain growth inhibition, active compounds read high
In short: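 Test agents were incubated with a yeast strain of defined genotype (DNA damage repair defect). Inhibition of growth was derived by comparison with vehicle-exposed cultures.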

[16] = NCI Yeast Anticancer Drug Screen. Data for the rad18 strain (AID 177); settings: S. cerevisiae rad18 mutant growth inhibition, active compounds read high
In short: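 A genetically defined yeast mutant impaired in DNA damage repair was treated with test compounds, then its growth was measured against cultures receiving vehicle alone.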

[17] = at 5.0 µM (retest, dose inferred, filed as 0.5)
[18] = at 50.0 µM (retest, dose inferred, filed as 5.0)

Measured: growth inhibition

NC(N)=NS(=O)(=O)c1ccc(Nc2c3ccccc3nc3c(C(=O)NCCO)cccc23)cc1
inactive: [1]; at 1.2 µM 1% | [1]; at 3.7 µM 3% | [1]; at 11.0 µM 4% | [1]; at 33.0 µM 17% | [2]; at 1.2 µM 1% | [2]; at 3.7 µM 1% | [2]; at 11.0 µM 2% | [2]; at 33.0 µM -1% | [2]; at 100.0 µM 5% | [3]; at 1.2 µM -1% | [3]; at 3.7 µM -5% | [3]; at 11.0 µM -5% | [3]; at 33.0 µM 5% | [3]; at 100.0 µM 37% | [4]; at 1.2 µM -1% | [4]; at 3.7 µM -4% | [4]; at 11.0 µM -3% | [4]; at 33.0 µM 12% | [4]; at 100.0 µM 38% | [5]; at 1.2 µM 0% | [5]; at 3.7 µM 0% | [5]; [17] -11% | [5]; at 11.0 µM 3% | [5]; at 33.0 µM 16% | [5]; at 50.0 µM 69.4% | [6]; at 1.2 µM -3% | [6]; at 3.7 µM 0% | [6]; [17] -4% | [6]; at 11.0 µM -2% | [6]; at 33.0 µM 1% | [6]; [18] -2% | [6]; at 50.0 µM -21.9% | [6]; at 100.0 µM 33% | [7]; at 1.2 µM 0% | [7]; at 3.7 µM -1% | [7]; at 11.0 µM -2% | [7]; at 33.0 µM 2% | [7]; at 100.0 µM 17% | [8]; [17] 2% | [8]; [18] 20% | [8]; at 50.0 µM 20.4% | [9]; at 1.2 µM 2% | [9]; at 3.7 µM 0% | [9]; at 11.0 µM 4% | [9]; at 33.0 µM -6% | [9]; at 100.0 µM 11% | [10]; [17] 16% | [10]; [18] 17% | [10]; at 50.0 µM -5.1% | [11]; at 1.2 µM -4% | [11]; at 3.7 µM -1% | [11]; [17] -12% | [11]; at 11.0 µM -4% | [11]; at 33.0 µM -4% | [11]; [18] 33% | [11]; at 50.0 µM -1.35% | [11]; at 100.0 µM 7% | [12]; at 1.2 µM 0% | [12]; at 3.7 µM 0% | [12]; at 11.0 µM 1% | [12]; at 33.0 µM 0% | [12]; at 100.0 µM 20% | [13]; at 1.2 µM -2% | [13]; at 3.7 µM 0% | [13]; at 11.0 µM 1% | [13]; at 33.0 µM 1% | [13]; at 100.0 µM 48% | [14]; at 1.2 µM -1% | [14]; at 3.7 µM 0% | [14]; at 11.0 µM 0% | [14]; at 33.0 µM 5% | [14]; at 100.0 µM 43% | [15]; [17] -1% | [15]; [18] 40% | [15]; at 50.0 µM 46% | [16]; at 1.2 µM -1% | [16]; at 3.7 µM 0% | [16]; at 11.0 µM 9% | [16]; at 33.0 µM 7%
active: [1]; at 100.0 µM 82% | [5]; [18] 73% | [5]; at 100.0 µM 73% | [16]; at 100.0 µM 77%

CCCC/C([O-])=C1/C(=O)N(c2ccccc2)N=C1C.CCCC/C([O-])=C1/C(=O)N(c2ccccc2)N=C1C.[Cu+2]
inactive: [1]; at 1.2 µM 1% | [1]; at 3.7 µM 2% | [1]; at 11.0 µM 2% | [1]; at 33.0 µM 1% | [1]; at 100.0 µM -2% | [2]; at 1.2 µM 0% | [2]; at 3.7 µM -1% | [2]; at 11.0 µM -2% | [2]; at 33.0 µM -2% | [2]; at 100.0 µM -3% | [3]; at 1.2 µM -1% | [3]; at 3.7 µM 0% | [3]; at 11.0 µM -1% | [3]; at 33.0 µM -2% | [3]; at 100.0 µM 0% | [4]; at 1.2 µM -2% | [4]; at 3.7 µM -1% | [4]; at 11.0 µM 0% | [4]; at 33.0 µM 0% | [4]; at 100.0 µM -5% | [5]; at 1.2 µM 1% | [5]; at 3.7 µM 2% | [5]; [17] 28% | [5]; at 11.0 µM 2% | [5]; at 33.0 µM 1% | [5]; [18] 48% | [5]; at 50.0 µM -7.7% | [5]; at 100.0 µM 0% | [6]; at 1.2 µM -3% | [6]; at 3.7 µM -3% | [6]; [17] 10% | [6]; at 11.0 µM -6% | [6]; at 33.0 µM 1% | [6]; [18] 29% | [6]; at 50.0 µM -6.8% | [6]; at 100.0 µM -6% | [7]; at 1.2 µM 0% | [7]; at 3.7 µM 0% | [7]; at 11.0 µM -1% | [7]; at 33.0 µM -2% | [7]; at 100.0 µM -2% | [8]; [17] -2% | [8]; [18] 42% | [8]; at 50.0 µM -13.3% | [9]; at 1.2 µM -4% | [9]; at 3.7 µM -2% | [9]; at 11.0 µM 7% | [9]; at 33.0 µM 0% | [9]; at 100.0 µM 3% | [10]; [17] 27% | [10]; [18] 44% | [10]; at 50.0 µM 32.3% | [11]; at 1.2 µM -1% | [11]; at 3.7 µM -1% | [11]; [17] 26% | [11]; at 11.0 µM -4% | [11]; at 33.0 µM -2% | [11]; [18] 48% | [11]; at 50.0 µM -1% | [11]; at 100.0 µM -5% | [12]; at 1.2 µM 0% | [12]; at 3.7 µM 0% | [12]; at 11.0 µM -1% | [12]; at 33.0 µM -2% | [12]; at 100.0 µM -3% | [13]; at 1.2 µM 0% | [13]; at 3.7 µM -3% | [13]; at 11.0 µM -2% | [13]; at 33.0 µM -3% | [13]; at 100.0 µM -2% | [14]; at 1.2 µM 0% | [14]; at 3.7 µM -1% | [14]; at 11.0 µM -2% | [14]; at 33.0 µM -1% | [14]; at 100.0 µM -1% | [15]; [17] 6% | [15]; [18] 8% | [15]; at 50.0 µM -20.8%
